In PubChem BioAssay (EPA / NIEHS) one finds outcome and AC50 data, which are given here for 40 molecules.

Active and inactive are the calls of the source. The calls were made as follows: active = hit-call score of the fitted dose curve at least 0.9, where 1 is the maximum; inactive = score below 0.9.

This test can be described thus: APR_HepG2_MitoMembPot_1hr: Apredica 1-hour HepG2 Assay for Mitochondrial Membrane Potential (AID 2282675). As to conditions: imaging, actives raise or lower the signal. The protocol:
APR_HepG2_1hr is a cell-based, multiplexed-readout assay that uses HepG2, a human liver cell line, with measurements taken at 1 hour after chemical dosing in a 384-well plate.APR_HepG2_MitoMembPot_1hr is one of 10 assay component(s) measured or calculated from the APR_HepG2_1hr assay. It is designed to make measurements of dye binding, a form of membrane potential reporter, as detected with fluorescence intensity signals by HCS Fluorescent Imaging technology.Data from the assay component APR_HepG2_MitoMembPot_1hr was analyzed into 1 assay endpoint. This assay endpoint, APR_HepG2_MitoMembPot_1hr, was analyzed with bidirectional fitting relative to DMSO as the negative control and baseline of activity. Using a type of membrane potential reporter, gain or loss-of-signal activity can be used to understand changes in the signaling. Furthermore, this assay endpoint can be referred to as a primary readout, because this assay has produced multiple assay endpoints where this one serves a signaling function. To generalize the intended target to other relatable targets, this assay endpoint is annotated to the cell morphology intended target family, where the subfamily is organelle conformation.
Cells were treated with dimethyl sulfoxide (DMSO) as a solvent control at a final concentration of 0.5% v/v or with compounds in DMSO with a resulting final DMSO concentration of 0.5% v/v. Compound treatment was done at concentrations of 0.39, 0.78, 1.56, 3.12, 6.24, 12.5, 25, 50, 100, and 200 uM in duplicate on each plate. Cells were treated with compounds for 1, 24, or 72 hr. Carbonyl […] m-chloro-phenylhydrazone (CCCP) and taxol were used as positive controls for mitochondrial function and cytoskeletal stability, respectively; DMSO served as the negative control for this experiment. Cells were fixed by the direct addition of 50 uL formaldehyde in Hank's Balanced Salt Solution (HBSS) to a final concentration of 3.7%. After incubation in the fixation medium for 30 min at room temperature (293-298 K), cells were rinsed twice with HBSS and treated with cell permeabilization buffer (16 uL of 0.5% Triton X-100) for 10 min at room temperature (293-298 K) before labeling. For mitochondrial membrane potential and mitochondrial measurements, pre-fixed cells were incubated with 50 uL of MitoTracker Red CMXRos (Invitrogen) at a concentration of 250 nM for 30 min before fixation. In the remaining cases, post-fixed cells were labeled by incubation with a multiplexed mixture of primary antibodies in HBSS for 60 min at room temperature (293-298 K) to detect immunoreactivity of c-Jun (1:500), phospho-histone H3 (1:100), phospho-histone H2A.x (1:200), p53 (1:400), alpha-tubulin (1:200) and Hoechst 33342 (2 ug/mL). Cells were labeled for multiplexed imaging on two separate plates: a) Hoechst 33342, MitoTracker Red, phospho-histone H3, and alpha-tubulin, and b) Hoechst 33342, phospho-histone H2A.x, and c-Jun. A final rinse with HBSS (50 uL) was performed before analysis. The primary and secondary antibodies for the proteins were phospho-histone H3 (rabbit anti-phospho-histone H3 and FITC-donkey anti-rabbit IgG), phospho-histone H2A.x (mouse anti-phospho-histone H2A.x and FITC-donkey anti-mouse IgG), c-Jun (rabbit anti-phospho-c-Jun and Cy3-donkey anti-rabbit IgG), p53 (sheep anti-p53 and Cy5-donkey anti-sheep IgG), alpha-tubulin (mouse anti-alpha-tubulin and Cy5-donkey anti-mouse IgG). These antibodies are available as the CellCiphr HepG2 assay kit (Millipore).Digital images of each well were captured using a Cellomics ArrayScan VTI (Thermo Scientific Cellomics) (0.8 NA objective, 0.63x optical coupler, and XF-93 filter set) at 20x magnification. The images were acquired using the autofocus feature of the ArrayScan instrument, which entails the following steps. First, the camera focuses on channel 1 (Hoechst 33342), where nuclei are identified. Second, a Z offset of 1 um is used for capturing mitochondria (MitoTracker Red). […]
For the molecule `CCc1cccc(CC)c1N(COC)C(=O)CCl`, the result was inactive. Regarding `CSc1nnc(C(C)(C)C)c(=O)n1N`, the call was inactive. Same read-out and setting: the result for `CCCSP(=O)(OCC)Oc1ccc(Br)cc1Cl` (stereo not given) reads “inactive”; that for `FC(F)C(F)(F)OCC(Cn1cncn1)c1ccc(Cl)cc1Cl` (stereo not given), “inactive”.

Regarding `CCC(=O)Nc1ccc(Cl)c(Cl)c1`, the result was inactive.

`C[Si](Cn1cncn1)(c1ccc(F)cc1)c1ccc(F)cc1`: the molecule was called inactive. Take `CCCOCC(=Nc1ccc(Cl)cc1C(F)(F)F)n1ccnc1`: the molecule was called inactive. Consider `N#CSCSC#N`, for which the outcome was inactive. Same read-out and setting: the result for `CNC(=O)ON=C(C)SC` reads “inactive”; that for `CSC1=N[C@@](C)(c2ccccc2)C(=O)N1Nc1ccccc1`, “inactive”; that for `CCNc1nc(Cl)nc(NC(C)(C)C#N)n1`, “inactive”. The same measure, in the same setting: to `CON=C(C(=O)OC)c1ccccc1CON=C(C)c1cccc(C(F)(F)F)c1` belongs “inactive”; to `CCC(=NOC/C=C/Cl)C1=C(O)CC(C2CCOCC2)CC1=O` (stereo not given), “inactive”. Still for that read-out and setting: to `COP(=O)(OC)SCn1c(=O)oc2cc(Cl)cnc21` belongs “inactive”; to `CCc1cnc(C2=NC(C)(C(C)C)C(=O)N2)c(C(=O)O)c1` (stereo not given), “inactive”; to `CCC(CC)Nc1c([N+](=O)[O-])cc(C)c(C)c1[N+](=O)[O-]`, “inactive”. As to `CN1COCN(Cc2cnc(Cl)s2)C1=N[N+](=O)[O-]`, the outcome was inactive. On the same count and under the same terms, to `COc1cccc(C(=O)NN(C(=O)c2cc(C)cc(C)c2)C(C)(C)C)c1C` belongs “inactive”. On the same count and under the same terms, to `CC(Oc1cccc(Cl)c1)C(=O)O` (stereo not given) belongs “inactive”. Regarding `C[N+]1(C)CCCCC1`, the molecule was called inactive. On the same count and under the same terms, to `CNc1cnn(-c2cccc(C(F)(F)F)c2)c(=O)c1Cl` belongs “inactive”; to `S=C1NCCN1`, “inactive”.

With `CCCSP(=O)(OCC)SCCC`, the result was inactive. The same measure, in the same setting: to `CSc1nc(NC(C)C)nc(NC(C)C)n1` belongs “inactive”. Still for that read-out and setting: the result for `CN(C)[C@@H]1C(=O)C(C(N)=O)=C(O)[C@@]2(O)C(=O)C3=C(O)c4c(O)cccc4[C@@](C)(O)[C@H]3[C@H](O)[C@@H]12` reads “inactive”. As for `Cc1cc(C2CC2)nc(Nc2ccccc2)n1`, the concentration at half-maximal activity (AC50) (in general, the concentration at which the activity in the assay is half-maximal) is 29.2 µM (active).

For `CC(COc1ccc(Oc2ccccc2)cc1)Oc1ccccn1` (stereo not given), the AC50 is 66.9 µM (active). On to `CCOC(=O)CC(SP(=O)(OC)OC)C(=O)OCC` (stereo not given), for which the result was inactive. On the same count and under the same terms, to `CC(C)[C@H](C(=O)O[C@H](C#N)c1cccc(Oc2ccccc2)c1)c1ccc(Cl)cc1` belongs “inactive”. The same measure, in the same setting: the result for `CCOP(=O)(NC(C)C)Oc1ccc(SC)c(C)c1` (stereo not given) reads “inactive”; that for `CCCCOC(=O)c1ccccc1C(=O)O`, “inactive”.

As to `COP(=O)(NC(C)=O)SC` (stereo not given), the molecule was classed as inactive. As to `COc1cc(OC)nc(Sc2cccc(Cl)c2C(=O)O)n1`, the molecule was called inactive. For `CCOP(=S)(OCC)Oc1ccc2c(C)c(Cl)c(=O)oc2c1`, the result was inactive. Turning to `Cc1ccn2nc(S(=O)(=O)Nc3c(F)cccc3F)nc2n1`, the call was inactive. The same measure, in the same setting: to `COc1ccc(C(=CC(=O)N2CCOCC2)c2ccc(Cl)cc2)cc1OC` belongs “inactive”. The same measure, in the same setting: to `C#CCC1=C(C)C(OC(=O)C2C(C=C(C)C)C2(C)C)CC1=O` (stereo not given) belongs “inactive”; to `CCOP(=O)(OCC)Oc1cc(C)nc(C(C)C)n1`, “inactive”. Same read-out and setting: the result for `CCCCN(CC)c1c([N+](=O)[O-])cc(C(F)(F)F)cc1[N+](=O)[O-]` reads “inactive”. As to `CC1(C(=O)Nc2ccc(O)c(Cl)c2Cl)CCCCC1`, the outcome was inactive.
